The whole screen tested about 410,000 compounds, of which about 5,000 (1.2%) were called active. Inconclusive results (about 13%) are left out. Calls come from the whole dose curve; as a rule, active = well fitted inhibition curve with a large enough effect; inconclusive = small, poorly fitted or top-dose-only effect; inactive = no such curve, though single readings can be large or run the other way. Many of the other results were omitted from the sample, so actives are more common in it than they were.
test: qHTS for Inhibitors of TGF-b; settings: HepG2 CAGA-GFP TGF-b/SMAD3 reporter, GFP fluorescence, 18 h, TGF-beta stimulated, 500 pg/mL final; series mostly up to 46.1 µM; activity, negative = inhibition: at the top concentration; note: nearly all actives have a fitted effect of over 65% in size
Summary of the method: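 HEPG2 CAGA-GFP reporter cells (1000/well, DMEM with 1% FBS) received compounds, then recombinant TGF-beta at 500 pg/mL final for 18 hours at 37 degrees C. Per-cell GFP summed per well was normalised to unstimulated and stimulated DMSO controls before curve fitting.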
% is set by controls: 0 for no effect and ±100 for the full control effect; potency is the fitted concentration of half-maximal effect.

SMILES | activity, negative = inhibition | Potency
O=C(NC1CCN(Cc2ccccc2)CC1)c1ccc(Cn2c(=O)c3ccccc3n(Cc3cccc(F)c3)c2=O)cc1 | -6.31% (inactive) | –
COc1ccc(C(=O)Nc2onc3c2CCCC3)cc1 | 6.55% (inactive) | –
O=C(OCC(=O)N1CCN(C(=O)c2ccco2)CC1)c1cccc(O)c1 | -8.99% (inactive) | –
CCN(C(=O)Cn1cc(S(=O)(=O)N2CCN(c3ccccc3F)CC2)c2ccccc2c1=O)c1ccc(C)c(C)c1 | -16.8% (inactive) | –
COc1ccc(CN2C(=O)C(CC(=O)NCc3cccc4ccccc34)CC(C(=O)N3CCOCC3)=C2C)cc1 (stereo unspecified) | 20.9% (inactive) | –
Cc1ccccc1CNC(=O)c1ccc(NC(=O)N2CCCCc3ccccc32)cc1 | 0.637% (inactive) | –
CN(C)c1ccc(/C=N\Nc2ccc([N+](=O)[O-])cc2[N+](=O)[O-])cc1Cl | 11.6% (inactive) | –
Cc1ccc(NC(=O)CSc2nnc3[nH]c(=O)cc(C)n23)cc1Cl | -0.795% (inactive) | –
CC1(C)C=Cc2c(ccc(C(=O)/C=C/c3ccccc3)c2O)O1 | -2.51% (inactive) | –
Cc1nc(N=C(N)N)nc2c(C)cccc12 | – | 11.2 µM (active)
COc1ccc(/C=C/c2ccnc3ccccc23)cc1OC | -22.7% (inactive) | –
C/C(=N\NC(=O)CSc1nc2ccccc2c(=O)n1-c1ccccc1C)c1cccs1 | -10.3% (inactive) | –
COc1ccc(CC(=O)NCCc2sc3nc(-c4ccc(OC)cc4)nn3c2C)cc1 | -12% (inactive) | –
Cc1nnc(C)n1-c1ccc(C(=O)Nc2cccc(Br)c2)cc1 | 7.69% (inactive) | –
COc1ccccc1NC(=O)CC(NCCN(C)C)C(=O)O (stereo unspecified) | 15.1% (inactive) | –
CC(=O)c1ccc(NC(=O)Nc2ccc([N+](=O)[O-])cc2C)cc1 | 3.93% (inactive) | –
Cc1nc2c(OCC(=O)C(C)(C)C)cccn2c1N(C)Cc1cccs1 | -8.85% (inactive) | –
CCc1cccc(NC(=O)CSc2nccn2C)c1 | -2.18% (inactive) | –
Clc1cccc[n+]1CCCC[n+]1ccccc1Cl | -4.74% (inactive) | –
CSc1ncc(C(=O)NCc2ccccc2Cl)c(C(F)(F)F)n1 | -10.3% (inactive) | –
CCOc1n[nH]c(-c2ccccc2)n1 | -5.85% (inactive) | –

SMILES | activity, negative = inhibition | Potency
COc1ccc(C2NC(=O)N(C)C3=C2C(=O)N(c2ccc(C(=O)O)cc2)C3)cc1 (stereo unspecified) | -4.1% (inactive) | –
CC[C@@H](C)[C@@H]1CN([C@@H](C)CN2CCC[C@H]2CN2C(N)=NC[C@H]2C(C)C)C(=N)N1CCc1ccc(Cl)c(Cl)c1 | 7.15% (inactive) | –
Cc1cc(C)n(C(=O)CCNC(=O)c2ccccc2Cl)n1 | -15% (inactive) | –
CCS(=O)(=O)N1CCc2cc(C(=O)N3CCN(c4ccccc4OC)CC3)ccc21 | -25.2% (inactive) | –
O=C(Nc1ccc2ccccc2c1[N+](=O)[O-])c1ccccc1 | -1.78% (inactive) | –
O=C(N/N=C\c1cccnc1)c1cc(-c2ccccc2)nc2c(Cl)cccc12 | 0% (inactive) | –
O=C(CSc1nc(=O)[nH]c2c1CCCC2)Nc1cc(C(F)(F)F)ccc1Cl | -0.244% (inactive) | –
CCCCNC(=O)Cn1c(SCc2cccc(Cl)c2)nc2ccncc21 | – | inactive
COc1cccc2sc(N(CCCN(C)C)C(=O)C(c3ccccc3)c3ccccc3)nc12 | – | 12.6 µM (active)
CCc1ccc(C2C(C(=O)Nc3ccccc3)=C(C)Nc3c(C(=O)Nc4ccc(C)cc4)cnn32)cc1 (stereo unspecified) | -29.9% (inactive) | –
CCOc1ccccc1NC(=O)Cn1c(=O)n(Cc2ccccc2)c(=O)c2c(C)c(C(=O)N(C)C)sc21 | -4.55% (inactive) | –
Cc1cc(-c2n[nH]c(=S)n2/N=C/C(Br)=C/c2ccccc2)n[nH]1 | – | 7.08 µM (active)
Cc1ccccc1C(=O)N(Cc1ccc(N(C)C)cc1)CC1CCCO1 (stereo unspecified) | -0.952% (inactive) | –
CN(c1ccccc1)S(=O)(=O)c1cc(C(=O)OCC(=O)N2CCN(C(=O)c3ccco3)CC2)ccc1Cl | – | 10 µM (active)
O=C(Cc1ccccc1)NNC(=O)C1CCN(c2ncccn2)CC1 | 2.56% (inactive) | –
CC1=NNC(=O)C1CCC(=O)N/N=C(\C)c1ccc(Cl)cc1 (stereo unspecified) | -12.6% (inactive) | –
CN(CC(=O)Nc1cccc(C(F)(F)F)c1)S(=O)(=O)c1cccs1 | -21.3% (inactive) | –
CC(C)C[C@H]1CNC(=S)N1C[C@H]1CCCN1C[C@H](Cc1ccc(O)cc1)N1C[C@H](Cc2ccc(O)cc2)N(CC2CCCCC2)C1=S | – | 15.8 µM (active)
C[C@@]12C(=O)N(c3cccc(Br)c3)C(=O)N1[C@H](c1ccc(Cl)cc1)[C@@H]1C(=O)N(C3CCCCC3)C(=O)[C@@H]12 | – | 11.2 µM (active)
COC(=O)c1ccc(-c2nc3cc(NC(C)=O)ccc3o2)cc1 | 1.43% (inactive) | –
CCc1ccc(NC(=O)CSc2nc3c([nH]c4ccccc43)c(=O)n2-c2cccc(OC)c2)cc1 | -9.35% (inactive) | –

SMILES | activity, negative = inhibition | Potency
Cc1ccc(-n2nc(CO)c(C(=O)NCCc3ccccc3)n2)cc1 | 0% (inactive) | –
COc1ccc(-c2nc(Cn3c(=O)cc(C)c4c(C)nn(-c5ccccc5)c43)c(C)o2)cc1OC | 36.5% (inactive) | –
CCOC(=O)CN1CCC(c2ccccc2)CC1 | -5.44% (inactive) | –
COc1ccc(/C=C/c2noc(-c3ccccc3O)n2)cc1OC | -13.3% (inactive) | –
COc1ccc(C(CCN(Cc2ccc(OC)c(OC)c2)C(=O)CCl)c2ccccc2)cc1 (stereo unspecified) | – | 14.1 µM (active)
CCOC(=O)c1c(S(=O)(=O)NCC(=O)Nc2ccc(Cl)c(C(F)(F)F)c2)c(C)n(C)c1C | – | 11.2 µM (active)
Cc1nc2nc(SCC(=O)NC3CCC(C)CC3)nn2c(C)c1Cc1ccccc1Cl (stereo unspecified) | -30.1% (inactive) | –
O=C(Cc1coc2ccc3ccccc3c12)NCc1cccs1 | -13% (inactive) | –
CCOc1ccc(CCN2C(=S)N([C@@H](CC(C)C)CN3CCC[C@@H]3CN3C(=S)NC[C@@H]3Cc3ccc(O)cc3)C[C@@H]2Cc2ccc(O)cc2)cc1 | – | 11.2 µM (active)
Cc1cc(C)cc(NS(=O)(=O)c2ccc(Oc3ncc(C(F)(F)F)cc3Cl)cc2)c1 | – | 12.6 µM (active)
Cc1ccc(S(=O)(=O)/N=C2\C=C(NS(=O)(=O)c3ccc(C)cc3)C(=O)c3ccccc32)cc1 | – | 11.2 µM (active)
CCOC(=O)c1c(NC(=O)/C(C#N)=C/c2ccccc2)sc2c1CCC2 | -10.7% (inactive) | –
CC(=O)c1ccc(NC(=O)CSc2nnc(NC(=O)Nc3ccccc3)s2)cc1 | -0.835% (inactive) | –
Cc1ccc2nc(COc3ccc(NC(=O)COc4ccccc4F)cc3)cc(=O)n2c1 | 2.5% (inactive) | –
O=C(Nc1ccccc1)Oc1cccc2cccnc12 | – | 8.91 µM (active)
Cc1onc(-c2c(F)cccc2Cl)c1C(=O)N(C)CC(=O)Nc1cccc(F)c1 | -2.61% (inactive) | –
CC(NC(=O)CCC(=O)N1CCN(S(=O)(=O)c2ccc(Cl)cc2)CC1)c1ccccc1 (stereo unspecified) | -13.8% (inactive) | –
CC(=O)Nc1ccc(C=CC(=O)c2ccc([N+](=O)[O-])cc2)cc1 | -0.532% (inactive) | –
COC(=O)CCc1ccccc1S(=O)(=O)N(CCC(=O)OC)Cc1ccccc1 | -14.8% (inactive) | –

Reference: PubChem BioAssay AID588855 (National Center for Advancing Translational Sciences (NCATS), 2011)
